Measured values as given in PubChem BioAssay (NCI).
Compounds without any hit were thinned out: in the full panel of roughly 83,000, 20% have a hit.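 Note: values are percent growth. 100 is the growth of untreated cells, values between 100 and 0 indicate rising inhibition; between -100 and 0 indicates cell death.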 Activity calls are given as the source filed them. Rule for the calls: active = growth percent below 10; inactive = the rest.

What was measured:
Assay in all cases: NCI-60 one-dose screen, 48 h (100 = growth as untreated, 0 = no growth, -100 = all killed)
Details in all cases: 10 µM unless noted
NCI-H23 lung = test system: NCI-H23 lung
NCI-H226 lung = test system: NCI-H226 lung
NCI-H322M lung = test system: NCI-H322M lung
HOP-62 NSCLC = test system: HOP-62 NSCLC
NCI-H460 lung = test system: NCI-H460 lung
HOP-92 NSCLC = test system: HOP-92 NSCLC
NCI-H522 lung = test system: NCI-H522 lung
A549/ATCC NSCLC = test system: A549/ATCC NSCLC
786-0 renal = test system: 786-0 renal
COLO 205 colon = test system: COLO 205 colon

Measured: growth

O=C(N/N=C/c1ccc(Cl)cc1)c1ccc(NC(=O)c2ccccn2)cc1
inactive: NCI-H23 lung 54.5% | NCI-H226 lung 42.8% | NCI-H322M lung 66.4% | HOP-62 NSCLC 59.4% | HOP-92 NSCLC 51.6% | NCI-H522 lung 73.3% | A549/ATCC NSCLC 26.1% | COLO 205 colon 59.1%
active: NCI-H460 lung 4.21% | 786-0 renal 4.44%

CN(C)c1ccc(/C=N\NC(=O)c2ccc3nc(-c4ccc(Cl)cc4)[nH]c3c2)cc1
inactive: NCI-H23 lung 61.4% | NCI-H226 lung 93.1% | NCI-H322M lung 77.6% | HOP-62 NSCLC 60.5% | NCI-H460 lung 36.2% | HOP-92 NSCLC 84.6% | NCI-H522 lung 96.1% | A549/ATCC NSCLC 17.8% | 786-0 renal 12.2% | COLO 205 colon 41.3%

COc1nc(/C=C\Nc2ccc3c(c2)OCCOCCOCCOCCO3)nc(OC)n1
inactive: NCI-H23 lung 85.7% | NCI-H226 lung 103% | NCI-H322M lung 90.5% | HOP-62 NSCLC 109% | NCI-H460 lung 97.3% | HOP-92 NSCLC 95.7% | NCI-H522 lung 109% | A549/ATCC NSCLC 99.2% | 786-0 renal 97.7% | COLO 205 colon 109%

C/C(=C(\c1ccc(OCCN2CCCCCC2)cc1)c1ccc(OC(=O)c2ccccc2)cc1)c1ccc(Cl)cc1
inactive: NCI-H23 lung 46.7% | NCI-H226 lung 87.5% | NCI-H322M lung 71.7% | HOP-62 NSCLC 71.7% | HOP-92 NSCLC 56.2% | NCI-H522 lung 51% | A549/ATCC NSCLC 39.1% | 786-0 renal 21.8%
active: NCI-H460 lung 3.62% | COLO 205 colon 4.38%

COc1cc(-c2ccc[nH]2)[nH]c1/C=C1\N=C(C)C(CC(=O)OCC(C)(C)C)=C1C
active: NCI-H23 lung -46.8% | NCI-H226 lung -55.5% | NCI-H322M lung -49.7% | HOP-62 NSCLC -70.9% | NCI-H460 lung -67.3% | HOP-92 NSCLC -51.3% | NCI-H522 lung -62.8% | A549/ATCC NSCLC -69.1% | 786-0 renal -88.1% | COLO 205 colon -61.9%

CCN(CC)CCOc1ccc(C(=O)/C=C\c2ccc(Cl)cc2Cl)cc1
active: COLO 205 colon -53.5%
inactive: NCI-H23 lung 58.3% | NCI-H226 lung 53.5% | NCI-H322M lung 63.9% | HOP-62 NSCLC 57.2% | NCI-H460 lung 61.3% | HOP-92 NSCLC 24.5% | NCI-H522 lung 44% | A549/ATCC NSCLC 21.7% | 786-0 renal 35.9%

CCN(CC)CCOc1ccc(/C(=C(\C)Cc2ccc(OC)cc2)c2ccc(OC(=O)NCc3ccccc3)cc2)cc1
inactive: NCI-H23 lung 88.4% | NCI-H226 lung 86.9% | NCI-H322M lung 80.4% | HOP-62 NSCLC 79.7% | HOP-92 NSCLC 59% | NCI-H522 lung 69.7% | A549/ATCC NSCLC 48.1% | 786-0 renal 56.7%
active: NCI-H460 lung 1.28% | COLO 205 colon -56.1%

O=C(Nc1nc(Cl)nc(Nc2ccc(N3CCOCC3=O)cc2)n1)c1ccc(Cl)s1
inactive: NCI-H23 lung 88.1% | NCI-H226 lung 86.4% | NCI-H322M lung 97.8% | HOP-62 NSCLC 97.6% | NCI-H460 lung 99.9% | HOP-92 NSCLC 80.2% | NCI-H522 lung 81.1% | A549/ATCC NSCLC 77.3% | 786-0 renal 108% | COLO 205 colon 97.3%

Cc1cc(N2CCN(CC(=O)Nc3ccc4c(ccn4Cc4ccccc4)c3)CC2)nc(N2CCOCC2)n1
inactive: NCI-H23 lung 83.8% | NCI-H226 lung 84.3% | NCI-H322M lung 90.4% | HOP-62 NSCLC 91.1% | NCI-H460 lung 95.2% | HOP-92 NSCLC 45.4% | NCI-H522 lung 73.8% | A549/ATCC NSCLC 73.6% | 786-0 renal 84.6% | COLO 205 colon 98.2%

COc1cc(OC)c2c(=O)c3c(CC=C(C)C)cc(OC)c(O)c3oc2c1
inactive: NCI-H23 lung 93.7% | NCI-H226 lung 99.3% | NCI-H322M lung 83.7% | HOP-62 NSCLC 89.1% | NCI-H460 lung 99.2% | HOP-92 NSCLC 77% | NCI-H522 lung 53% | A549/ATCC NSCLC 90.8% | 786-0 renal 90.1% | COLO 205 colon 111%

COc1cc(-c2ccc(-c3ccc(C(=N)N)cc3)s2)cc(OC)c1OC
inactive: NCI-H23 lung 84.4% | NCI-H226 lung 82.5% | NCI-H322M lung 73.2% | HOP-62 NSCLC 59.1% | NCI-H460 lung 37.1% | HOP-92 NSCLC 43.4% | NCI-H522 lung 62.4% | A549/ATCC NSCLC 75.4% | 786-0 renal 69.4%
active: COLO 205 colon -41.8%

CS(=O)(=O)c1ccc(-c2nc3ccccc3n2CC(=O)N/N=C/c2ccccc2)cc1
inactive: NCI-H23 lung 94.2% | NCI-H226 lung 98.8% | NCI-H322M lung 95.5% | HOP-62 NSCLC 89% | NCI-H460 lung 107% | HOP-92 NSCLC 96.3% | NCI-H522 lung 79.1% | A549/ATCC NSCLC 97.2% | 786-0 renal 97.1% | COLO 205 colon 104%

COc1ccc(Nc2ncc(C#N)c(NCCCNC(=O)C3CCC3)n2)cc1
inactive: NCI-H23 lung 67.6% | NCI-H226 lung 49% | NCI-H322M lung 80.8% | HOP-62 NSCLC 31.4% | NCI-H460 lung 41.7% | HOP-92 NSCLC 64.3% | NCI-H522 lung 85.1% | A549/ATCC NSCLC 61.2% | 786-0 renal 50.4% | COLO 205 colon 33.3%

COC(=O)c1c2c(c[n+]([O-])c1C)C(=O)C=C(NCc1ccccc1)C2=O
active: NCI-H23 lung -39.1% | NCI-H226 lung -90.8% | NCI-H322M lung -100% | HOP-62 NSCLC -95.3% | NCI-H460 lung -79.8% | HOP-92 NSCLC -74.5% | NCI-H522 lung -57.9% | A549/ATCC NSCLC -64.2% | 786-0 renal -69% | COLO 205 colon -73.7%

O=C(Nc1cc(Cl)ccc1O)c1ccccc1Nc1ccnc(C(F)(F)F)c1
inactive: NCI-H226 lung 50.9% | NCI-H322M lung 30.9% | HOP-62 NSCLC 16.6% | HOP-92 NSCLC 49.1% | A549/ATCC NSCLC 19.7% | 786-0 renal 57.9% | COLO 205 colon 79.6%
active: NCI-H23 lung -5.07% | NCI-H460 lung 2.15% | NCI-H522 lung -6.22%

COC(=O)c1nc(-c2ccccc2)oc1S(=O)(=O)N1CCCC(C)C1 (stereo not given)
inactive: NCI-H23 lung 87.8% | NCI-H226 lung 90.6% | NCI-H322M lung 90.2% | HOP-62 NSCLC 107% | NCI-H460 lung 102% | HOP-92 NSCLC 72.7% | NCI-H522 lung 28.6% | A549/ATCC NSCLC 96.8% | 786-0 renal 59.1% | COLO 205 colon 67.7%

Cc1ccc2c(c1)nc(C)n2-c1ncnc2c1CC(C)c1cc(O)ccc1N2C (stereo not given)
inactive: NCI-H23 lung 65.7% | NCI-H226 lung 74.1% | NCI-H322M lung 64% | HOP-62 NSCLC 37.8% | NCI-H460 lung 19.7% | HOP-92 NSCLC 24.7% | NCI-H522 lung 23.6% | A549/ATCC NSCLC 31% | 786-0 renal 33.4% | COLO 205 colon 98.5%

C=C(C)[C@@H]1CC[C@]2(C(=O)Nc3ccccn3)CC[C@]3(C)[C@H](CC[C@@H]4[C@@]5(C)CCCNC(C)(C)[C@@H]5CC[C@]43C)[C@@H]12
inactive: NCI-H23 lung 19.5% | NCI-H226 lung 43.3% | NCI-H322M lung 65.5% | HOP-62 NSCLC 30.4% | HOP-92 NSCLC 41.8% | NCI-H522 lung 12.6% | A549/ATCC NSCLC 23.1% | 786-0 renal 33.9%
active: NCI-H460 lung -40.3% | COLO 205 colon -62.2%

O=C1O[C@@H](c2ccccc2Cl)[C@@H]2c3cc4c(cc3CCN12)OCO4
inactive: NCI-H23 lung 103% | NCI-H226 lung 93.7% | NCI-H322M lung 89.3% | HOP-62 NSCLC 96.2% | NCI-H460 lung 101% | HOP-92 NSCLC 92.5% | NCI-H522 lung 81.9% | A549/ATCC NSCLC 86.3% | 786-0 renal 97.9% | COLO 205 colon 110%

COc1cc2c(c(OC)c1OC)CCC(c1cccc(C(=O)Nc3ccc(Br)cc3)c1)O2 (stereo not given)
inactive: NCI-H23 lung 75.8% | NCI-H226 lung 62.7% | NCI-H322M lung 50% | HOP-62 NSCLC 82% | NCI-H460 lung 84% | HOP-92 NSCLC 17% | NCI-H522 lung 48.8% | A549/ATCC NSCLC 64.2% | 786-0 renal 84.1% | COLO 205 colon 76.5%

COc1cc(/C=N/NC(=O)c2ccc(-n3cc(-c4ccccc4)nn3)cc2)cc(OC)c1OC
inactive: NCI-H23 lung 59.1% | NCI-H226 lung 32.5% | NCI-H322M lung 60.6% | HOP-62 NSCLC 71.7% | NCI-H460 lung 41.5% | HOP-92 NSCLC 86.9% | NCI-H522 lung 68.3% | A549/ATCC NSCLC 81.2% | 786-0 renal 93.8% | COLO 205 colon 56.7%

C[C@@H]1NC(=O)[C@H](Cc2ccccc2)N(Cc2cccnc2)C1=O
inactive: NCI-H23 lung 101% | NCI-H226 lung 90.4% | NCI-H322M lung 109% | HOP-62 NSCLC 94.8% | NCI-H460 lung 102% | HOP-92 NSCLC 84.7% | NCI-H522 lung 95.9% | A549/ATCC NSCLC 94.6% | 786-0 renal 90.3% | COLO 205 colon 105%

N=C(N)c1ccc(-c2ccc(-c3ccccc3)o2)o1
inactive: NCI-H23 lung 49.6% | NCI-H226 lung 78.5% | NCI-H322M lung 60.3% | HOP-62 NSCLC 46.9% | HOP-92 NSCLC 24.2% | NCI-H522 lung 50.5% | A549/ATCC NSCLC 26.2% | 786-0 renal 33.4%
active: NCI-H460 lung 6.8% | COLO 205 colon -73.1%

CS(=O)(=O)Nc1cc(-c2ccc3ncnc(Nc4ccc(OCc5ccccn5)c(Cl)c4)c3c2)cnc1Cl
active: NCI-H23 lung -8.13% | NCI-H322M lung 9.88% | NCI-H460 lung 9.64% | HOP-92 NSCLC -6.05% | NCI-H522 lung -18.3% | COLO 205 colon -90.9%
inactive: NCI-H226 lung 21.2% | HOP-62 NSCLC 15.3% | A549/ATCC NSCLC 11.8% | 786-0 renal 22.2%

CC(C)(C)c1ccc(S(=O)(=O)Oc2ccc(-c3sc4cc(OS(=O)(=O)c5ccc(C(C)(C)C)cc5)ccc4c3C(=O)c3ccc(OCCN4CCCCC4)cc3)cc2)cc1
inactive: NCI-H23 lung 93.3% | NCI-H226 lung 94.7% | NCI-H322M lung 96.1% | HOP-62 NSCLC 90.8% | NCI-H460 lung 104% | HOP-92 NSCLC 84.4% | NCI-H522 lung 72% | A549/ATCC NSCLC 87.4% | 786-0 renal 89% | COLO 205 colon 101%

c1ccc(Cn2cc3c(c2-c2ccccc2)CCc2cnoc2-3)cc1
inactive: NCI-H23 lung 78.8% | NCI-H226 lung 83.6% | NCI-H322M lung 95.6% | HOP-62 NSCLC 75.1% | NCI-H460 lung 53.7% | HOP-92 NSCLC 65.8% | NCI-H522 lung 56.6% | A549/ATCC NSCLC 59.6% | 786-0 renal 80.2% | COLO 205 colon 80.5%
